# Pf growth 48h = P. falciparum growth inhibition at 48 hours (one generation); P. falciparum luciferase growth in erythrocytes, 48 h; Potency, µM (titrated, usually from 28.7 µM), inactives show at the top dose activity change, negative = inhibition, most hits filed as inhibitors; 5.9% of 310,000 active; AID 504832
#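 Compounds are pin-transferred into medium, infected erythrocytes (2% hematocrit, 0.1% parasitemia final) are added, and plates sit one parasite generation at 37 C in 5% CO2. Detection reagent is then added and luminescence measured.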
# AMA1 RON2 block = disrupts binding of P. falciparum AMA1 to RON2; AlphaScreen AMA1-biotinylated RON2 peptide binding; Potency, µM (titrated, usually from 58.2 µM), without a hit: top-dose activity change, negative = inhibition, most hits filed as inhibitors; 0.2% of 360,000 active; AID 720542;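 also: 0% = vehicle wells and -100% = peptide control; nearly all actives have a fitted effect of over 45% in size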
#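 AMA1 (3D7) with his tag at 25 nM final met compounds first, then biotinylated RON2 peptide at 25 nM; detection used donor plus acceptor beads, 10 µg/mL apiece, read by AlphaScreen after 30 min at room temperature.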
# VACV mCherry inh = inhibitors of vaccinia virus infection (mCherry reporter signal) | Vaccinia virus mCherry reporter infection, fluorescence | Potency, µM (highest dose often 36.5 µM), for the others: at the highest dose activity change, negative = inhibition, hits mostly inhibitors | 0.63% of 310,000 active | AID 720579; calls by dose curve; tested in A549 cells; also: nearly all actives have a fitted effect of over 35% in size
# Pf growth 96h = P. falciparum growth inhibition at 96 hours. Potency, µM (doses to about 28.7 µM), inactives show at the highest dose activity change, negative = inhibition, hits mostly inhibitors. 6.9% of 320,000 active. P. falciparum luciferase reporter growth, 96 h. AID 504834
#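 Two-generation exposure (96 h) targets delayed-death phenotype. Reporter parasites carrying integrated firefly luciferase, in red cells at 2% hematocrit and 0.05% parasitemia final, kept at 37 C, 5% CO2; luminescence loss indicates inhibition.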
# VACV Venus inh = vaccinia inhibition (Venus reporter); Vaccinia virus Venus reporter expression, fluorescence; 0.46% of 330,000 active; Potency, µM (series often up to 36.5 µM), for inactives: at the highest dose activity change, negative = inhibition, usual class: inhibitors; AID 720580; calls by dose curve; tested in A549 cells; also: nearly all actives have a fitted effect of over 30% in size
# The depositor's hits bear a star; i = inactive; ? = inconclusive; · = no result given; [ ] = dose if it differs, or a comment. Rows were chosen to be rich in hits. Some 8.7% of all compounds tested hit in one or more screens of this group. Unless noted, calls follow the shape of the dose curve; as a rule, active = well fitted curve in the direction sought with a large enough effect; inconclusive = small, poorly fitted or top-dose-only effect, or another doubt; inactive = no such curve, though single readings can be large; an effect the other way counts as inactive or inconclusive. Unless noted, % is scaled to controls: 0 for no effect and ±100 for the full control effect; potency is read from the fitted curve at half-maximal effect.
SMILES,Pf growth 48h,AMA1 RON2 block,VACV mCherry inh,Pf growth 96h,VACV Venus inh
Cc1cc(Cl)c(S(=O)(=O)N2CCN(c3ccc(F)cc3)CC2)cc1OCC(N)=O,?,10.4%,-6.7%,8.2%,-27.5%
CC(C)C(NC(=O)CSc1ccc(Cl)cc1)C(C)C,·,2.6%,-15.6%,?,-9.0%
Cc1cc(/C=C2\SC(=Nc3ccc(F)cc3)NC2=O)c(C)n1-c1ccc(S(N)(=O)=O)cc1,13.1µM*,-2.4%,·,·,?
Oc1nc(Nc2ccc(F)cc2)sc1/C=C1\C=Nc2ccccc21,13.1µM*,-15.5%,-14.7%,?,-18.8%
O=C(NCCc1c[nH]c2ccccc12)C(=O)NCC1OCCCN1S(=O)(=O)c1ccc(F)cc1 (configuration not stated),?,-4.8%,-28.6%,?,-17.3%
Cc1cc(C(=O)OCC(=O)NCc2ccco2)c(C)n1-c1ccc(F)cc1,8.28µM*,-1.5%,·,?,?
CCC(C(=O)Nc1cccc(Cl)c1C)n1nc(C)c2sc3ccccc3c2c1=O (configuration not stated),·,·,-4.9%,·,-3.4%
CCc1ccccc1N1CC(c2nc3ccccc3n2CCOc2ccc(Cl)c(C)c2)CC1=O (configuration not stated),·,·,-27.7%,·,?
CCn1c(SCC(=O)N(Cc2ccccc2)C2CCS(=O)(=O)C2)nc2ccccc2c1=O (configuration not stated),5.22µM*,-7.4%,·,·,·
CC(C)(C)OC(=O)NCCCCCNC(=O)c1[nH]cnc1C(=O)N[C@@H](CCCCNC(=O)OC(C)(C)C)C(=O)OC(C)(C)C,9.28µM*,138.0%,-20.6%,0.0%,?
CN(C)C(=O)C(Sc1ccc(S(=O)(=O)N2CCCC2)cn1)c1ccccc1 (configuration not stated),14.7µM*,10.7%,-24.8%,?,-11.5%
O=C(Nc1cccc(Cl)c1)C1CCCN1S(=O)(=O)c1cccc2cccnc12 (configuration not stated),·,·,-16.4%,·,-10.6%
CC(=O)N(CCC(Cc1ccccc1)c1ccc2c(c1)OCO2)Cc1ccc(Cl)cc1 (configuration not stated),9.28µM*,?,-26.8%,8.28µM*,-20.0%
O=C(CC1SC(N2CCCC2)=NC1=O)Nc1ccc(C(=O)N2CCN(c3cccc(Cl)c3)CC2)cc1 (configuration not stated),8.28µM*,-0.5%,?,?,-29.7%
CC(=O)c1cccc(S(=O)(=O)N2CCN(c3nc(-c4cccs4)nc4ccccc34)CC2)c1,·,·,-25.7%,·,-20.0%
Cc1noc2ncc(C(=O)c3cc(F)ccc3O)cc12,·,-6.1%,·,8.28µM*,-27.6%
CCc1cc(C(=O)Nc2nc(-c3ccccn3)cs2)sc1C,4.15µM*,24.5%,·,?,·
CCc1ccc(C2CC(=O)c3c([nH]c(C(=O)OC4CCCCCC4)c3C)C2)cc1 (configuration not stated),·,·,-1.2%,·,-18.5%
Cc1cc(NCCCN2CCOCC2)n2nc(C)c(-c3ccccc3)c2n1,?,-1.5%,·,?,-8.5%
CN(C(=O)NCc1noc2ccccc12)c1cccc(Cl)c1,·,·,-5.4%,·,-11.0%
O=C(CN1C=NS(=O)(=O)c2ccccc21)Nc1ccc(Br)cc1,·,·,-8.7%,·,-9.0%
COc1ccc(Nc2nc(-c3cccc(OC)c3O)nc3ccccc23)cc1,7.38µM*,-24.4%,·,?,·
O=c1c(O)c(-c2ccc(O)c(O)c2)oc2c(O)c(O)cc(O)c12,·,·,i,·,-17.3%
CC1(C)CCCC(C)(C)N1CC(O)COCCOc1ccc(Br)cc1 (configuration not stated),5.86µM*,6.7%[2.32 µM],?,?,-25.3%
Cc1ccc(OCC(=O)Nc2cccc(OCc3cc(=O)n4ccccc4n3)c2)cc1C,·,·,-30.0%,·,-21.8%
SMILES,Pf growth 48h,AMA1 RON2 block,VACV mCherry inh,Pf growth 96h,VACV Venus inh
c1ccc(-c2nc(N3CCN(c4ccccc4)CC3)nc(-n3ccnc3)n2)cc1,4.15µM*,0.9%,·,?,·
COC(=O)[C@H]1[C@H]2C[C@@H]3c4[nH]c5cc(OC)ccc5c4CCN3C[C@H]2C[C@@H](OC(=O)c2cc(OC)c(OC)c(OC)c2)[C@@H]1OC,1.47µM*,-14.4%,i,1.65µM*,-21.5%
COC(=O)C1CCN(C(=O)CSc2nnc(-c3ccncc3)o2)CC1,12.7%,-6.1%,·,5.22µM*,-29.2%
CN(C)c1ccc(Nc2nc(N)c([N+](=O)[O-])c(N3CCOCC3)n2)cc1,?,?,i,10.4µM*,-24.3%
CC(NC(=O)c1ccco1)c1nnc2n1CCN(Cc1ccc(Cl)cc1)CC2 (configuration not stated),·,·,-13.2%,·,-4.6%
Cc1ccnc2c(N)cccc12,·,·,-7.7%,·,0.1%
COc1ccc(C(NC(C)=O)c2cc(Cl)c3cccnc3c2O)cc1 (configuration not stated),?,13.7%,·,?,·
COc1cccc(CNC(=O)C23CN(Cc4ccccc4)CC2C(c2ccc([N+](=O)[O-])cc2)=NO3)c1 (configuration not stated),?,-23.4%,-11.1%,14.7µM*,-6.4%
Cc1nc2sc3c(c2c(=O)o1)CCCC3,22.2%,14.1%,·,2.08µM*,2.7%
CC1Oc2ccccc2N(CC(=O)Nc2ccc3c(c2)OCCO3)C1=O (configuration not stated),46.2%,-0.3%,·,11.7µM*,·
Cc1sc2ncnc(Sc3nnc4sc5ccccc5n34)c2c1C,2.94µM*,·,·,?,·
c1coc(-c2nnc(-c3ccco3)nn2)c1,?,15.8µM*,?,6.57µM*,3.9%
COc1ccc(C)cc1NC(=O)C(Sc1nnc(Nc2cc(C)ccc2OC)s1)c1ccccc1 (configuration not stated),0.0%,-0.6%[11.6 µM],?,10.4µM*,-23.3%
Cc1ccccc1-n1cc(CNC(=O)CN2Cc3ccccc3OC(C)C2)cn1 (configuration not stated),·,·,-5.0%,·,-0.6%
COc1ccc(CCNC(=O)C(=O)NCC2OCCN2S(=O)(=O)c2ccc3c(c2)OCCO3)cc1OC (configuration not stated),?,-3.3%,i,11.7µM*,-22.1%
C#CCOCCOCCOCCNc1nc(N2CCN(C(=O)Cn3cc(CC(C)O)nn3)CC2)nc(N2CCN(C(=O)[C@H](CCCCN)n3cc(CC(C)O)nn3)CC2)n1 (some centres not stated),·,-3.3%,-12.4%,·,11.2%
COc1ccc(C(=S)N(C)C)cc1OC,14.7%,-3.8%,·,8.28µM*,-5.0%
COc1ccc(-c2nnc(SCC(=O)N3CCN(c4ccccc4)CC3)o2)cc1OC,38.9%,16.8%,-15.5%,-4.2%,-7.9%
Cc1ccc(NC(=O)CSc2nc3ccc(NC(=O)c4cccs4)cc3s2)c(C)c1,·,·,-6.4%,·,-17.9%
COc1ccc2oc(-c3ccc(NC(=O)c4ccc(N5CCOCC5)c([N+](=O)[O-])c4)cc3)nc2c1,2.33µM*,1.3%,i,?,-10.9%
c1ccc(-c2nnc(-c3ccco3)o2)cc1,220.9%,-8.8%,-8.3%,126.7%,-1.7%
C=C(NC(=O)C(=C)NC(=O)c1csc(C2=N[C@@H]3c4csc(n4)[C@@H]4NC(=O)c5csc(n5)[C@@H]([C@](C)(O)[C@H](C)O)NC(=O)[C@@H]5CSC(=N5)/C(=C/C)NC(=O)[C@@H]([C@H](C)O)NC(=O)c5csc(n5)[C@]3(CC2)NC(=O)[C@@H](C)NC(=O)C(=C)NC(=O)[C@@H](C)NC(=O)[C@@H]([C@@H](C)CC)N[C@H]2C=Cc3c([C@H](C)O)cc(nc3[C@@H]2O)C(=O)O[C@H]4C)n1)C(N)=O,5.73µM*,·,·,4.05µM*,·
CC(C)CCNC(=O)C12CN(Cc3ccccc3)CC1C(c1ccc([N+](=O)[O-])cc1)=NO2 (configuration not stated),?,?,-14.0%,?,-20.1%

# High-throughput results as filed in PubChem BioAssay.
